# S2 tox: Viability Counterscreen for Primary qHTS for Inhibitors of ATXN expression | Potency, µM (top dose mostly 56.7 µM), usual class: cytotoxic | S2 cells (HEK-293 line with an ATXN2-luciferase reporter) viability, CellTiter-Fluor protease fluorescence, 24 h | 400,000 tested, 0.49% active; note: nearly all actives have a fitted effect of over 40% in size
# Nrf2 ARE act: qHTS of Nrf2 Activators. 410,000 tested, 0.31% active. AID 624171, 2012. Potency, µM (doses to about 46.1 µM), without a hit: top-dose activation, most hits filed as activators. AREc32 ARE-luciferase reporter (MCF7-derived line), luminescence, 24 h; note: % of control where 0% means no effect; nearly all actives have a fitted effect of over 65% in size
#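 Luciferase luminescence (Steady-Glo, 30 min at room temperature) served as the read-out of ARE activation in AREc32 cells treated with compounds for 24 hr at 37 deg C.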
# Nrf2 inh: Nrf2 qHTS screen for inhibitors; A549 ARE-Fluc reporter, luciferase luminescence, 18-24 h; Potency, µM (titrated, usually from 46 µM), for inactives: top-dose activity change, negative = inhibition, most hits filed as inhibitors; 360,000 tested, 2.1% active; AID 504444, 2011; note: % is set by controls: 0 for no effect and ±100 for the full control effect; nearly all actives have a fitted effect of over 60% in size
#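 Concentration-response testing used A549 ARE_Fluc cells at 5000 cells/well. Following an 18-24 h compound incubation, viability was read by fluorescence (Ex 405/Em 525) and luciferase output by luminescence.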
# A549 tox: Nrf2 qHTS screen for inhibitors: counterscreen for cytotoxicity; A549 ARE-Fluc cells, CellTiter-Fluor viability, 18-24 h; Potency, µM (top dose mostly 46 µM), inactives show at the highest dose activity change, negative = cytotoxicity, hits mostly inhibitors; 390,000 tested, 0.16% active; AID 504648, 2011; note: % is set by controls: 0 for no effect and ±100 for the full control effect
#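 Cytotoxicity counterscreen: CellTiter-Fluor fluorescence was measured in A549 ARE_Fluc cells after 18-24 h of compound exposure in a concentration series. The subsequent BugLite luminescent read reports ARE-luciferase activity.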
# ATXN2 expr inh: Primary qHTS for Inhibitors of ATXN expression; Potency, µM (series often up to 57 µM), without a hit: at the top dose activity change, negative = inhibition, hits mostly inhibitors; HEK-293 ATXN2-luciferase reporter, luminescence, 24 h; AID 1745845, 2022; 360,000 tested, 0.72% active; note: % is set by controls: 0 for no effect and ±100 for the full control effect; nearly all actives have a fitted effect of over 55% in size
#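 qHTS (up to 57 uM final) was run with 24 h compound exposure of reporter cells at 37 °C. Each well was multiplexed: SteadyGlo luminescence measured ATXN2-luciferase expression after a fluorogenic Gly-Phe-AFC viability readout (25 uM final).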
# * = called active by the depositor; i = inactive; ? = inconclusive; . = no result given. Rows were chosen to be rich in hits. Some 2.9% of all compounds tested hit in one or more screens of this group. Calls come from the whole dose curve; as a rule, active = well fitted curve in the direction sought with a large enough effect; inconclusive = small, poorly fitted or top-dose-only effect, or another doubt; inactive = no such curve, though single readings can be large; an effect the other way counts as inactive or inconclusive. Potency is the fitted concentration of half-maximal effect.
SMILES,S2 tox,Nrf2 ARE act,Nrf2 inh,A549 tox,ATXN2 expr inh
CCCc1nc2ccccc2c(=O)n1NC(=O)c1c(O)c2ccccc2n(C)c1=O,?,0%,18µM*,-22%,?
O=C(NCC1(N2CCOCC2)CCCC1)c1cnn(-c2ncc3c(n2)-c2ccccc2CC3)c1C1CC1,i,.,.,.,.
CC(=O)N/N=C/c1c(C)[nH]n(-c2ccccc2)c1=O,i,1%,15µM*,?,-28%
O=C(Nc1ccc(Br)cc1)c1cccc(OC(=S)N2CCOCC2)c1,i,3%,16µM*,-15%,?
C=CC[n+]1c(-c2ccc(Cl)cc2Cl)csc1Nc1c(C)n(C)n(-c2ccccc2)c1=O,?,2%,?,-19%,-15%
Cc1cc(C)c(NC(=O)Cn2c(=O)n(-c3ccc(F)cc3)c(=O)c3c(C)c(C(=O)N(C)C)sc32)c(C)c1,i,0%,.,4%,10%
NS(=O)(=O)c1ccc(N2CCCCS2(=O)=O)cc1,i,.,.,.,-17%
O=C(OCC1(COC(=O)c2cccnc2)CCCC(COC(=O)c2cccnc2)(COC(=O)c2cccnc2)C1O)c1cccnc1,i,.,.,.,-1%
Cc1ccnc2c1ccc1c(C)ccnc12,.,-3%,?,?,5.3µM*
COc1ccc(CC(=O)Nc2cccc(-c3ccc4nncn4n3)c2)cc1OC,i,4%,21µM*,?,?
Cc1cc(O)c2c(-c3ccccc3)cc(=O)oc2c1,i,3%,-3%,-5%,3%
COc1cccc(C#CC2=CC(=O)C[C@H](c3ccc(F)cc3)C2)c1,?,16µM*,.,.,?
Cc1nn(Cc2ccc(Cl)cc2)c(C)c1NC(=O)c1noc2c1CCc1ccccc1-2,?,0%,16µM*,?,?
COc1ccc(NC(=O)CSc2nc(=O)n(CCN3CCOCC3)c3c2CCC3)cc1,i,0%,0%,-4%,-1%
COc1ccc(/C=C/c2cc(C(F)(F)F)[nH]c(=O)n2)cc1OC,i,?,18%,-11%,-19%
Cc1ccc(C(=O)CSc2nnnn2C(C)C)c(C)c1,i,-2%,12%,6%,7.9µM*
N#C/C(=C(/O)COc1ccc(Cl)cc1)c1nc2ccccc2s1,i,2%,23µM*,16µM*,26%
Cc1cccc(CNc2ncnc3ccc(-c4cccnc4)cc23)c1,i,0%,4%,-6%,-7%
CCC(=O)NC(c1ccc(F)cc1)c1cc(Cl)c2cccnc2c1O (configuration not stated),.,.,?,-11%,.
C=CC(=O)Nc1cccc(Oc2ccnc(Nc3ccc(N4CCN(C)CC4)cc3)n2)c1,?,17%,?,1.6µM*,0%
O=C(CSc1n[nH]c(-c2ccccc2Cl)n1)N1CCN(c2ccccc2F)CC1,.,1%,.,17%,.
CN1CCN(c2ccc(NC(=O)COc3cccc4ccccc34)cc2)CC1,i,0%,-4%,1%,-16%
O=C(Nc1cccc(C(F)(F)F)c1)c1cc(-c2ccc(Cl)cc2)on1,i,1%,-22%,2%,-8%
O=C(CS(=O)Cc1ccco1)NCC=CCOc1cc(CN2CCCCC2)ccn1 (configuration not stated),.,.,.,.,63%
CC(=O)c1cccc(OCC(=O)N(CCC2=CCCCC2)c2c(N)n(Cc3ccccc3)c(=O)[nH]c2=O)c1,?,0%,-3%,-5%,-15%
Cc1ccc(NC(=O)CCS(=O)(=O)c2ccccc2)cc1S(=O)(=O)N1CCCCCC1,i,3%,?,-6%,-12%
COc1cccc(C2C(C#N)=C(NC(=O)NCc3ccccc3)Oc3ccc4ccccc4c32)c1 (configuration not stated),.,.,-7%,?,.

# Compound activity: PubChem BioAssay, National Center for Advancing Translational Sciences (NCATS)
